Where “and” joins values, the source holds several entries; their conditions need not be identical. Identical values can stand only once. Out of some 430,000 compounds screened, about 2,600 (0.6%) were called active. No stated cut-off is given here; in the data, active means inhibition mostly above about 37% (no sharp cut-off); inactive means mostly below about 20%. The sample as a whole holds a higher share of actives than the screen did.

For this test, the system named is PriA–SSB C-terminal tail interaction (Klebsiella pneumoniae). Description: inhibitors of Klebsiella pneumoniae PriA binding to SSB C-terminal tail, primary screen, biochemical, AlphaScreen (AID 1272365).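 Further: plate controls were negative control peptide for no effect and reference peptide for full effect.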 The note with it: AlphaScreen SSBct-PriA binding, biotinylated peptide; at 33 µM, stronger effect = higher value. Background: Alpha assays give light when donor and acceptor beads are brought close together.
What is called inhibition is the drop in the measured response relative to a control, in per cent. Regarding `O=C(Cc1cc(-c2ccc3c(c2)OCO3)on1)Nc1ccc(OC(F)(F)F)cc1`, the inhibition is 1% (inactive).

As to `O=C(NCCN1CCOC(c2ccccc2)C1)C1CC1` (centres undefined), the inhibition was -7% (inactive).

As to `CCOC(=O)N1CCC(NC(=O)Cc2csc(Nc3ccc(F)cc3)n2)CC1`, the inhibition was 2% (inactive).

As for `CCOC(=O)c1c(NC(=O)CSc2nnc(CN3CCOCC3)n2C)sc2c1CCCC2`, the inhibition is -3.23% (inactive).

`Cc1c(C(=O)O)cccc1-c1ccc(C=NNc2ccc(Br)cc2)o1`: the inhibition is 0.6% (inactive).

In the case of `CSc1ccccc1C(=O)Nc1nnc(-c2cc(C)nn2C)o1`, the inhibition was 6% (inactive) and 0% (inactive).

Turning to `N#Cc1nccnc1O[C@H]1CCCN(C(=O)c2ccc3nc[nH]c3c2)C1`, the inhibition was -19% (inactive).

As for `c1ccc(-c2nc(-c3cnccn3)n[nH]2)nc1`, the inhibition is 125% (active).

Turning to `CCOC(=O)c1c(C)n(-c2ccc(C)cc2)c2ccc(OCC(O)Cn3ccnc3)cc12` (centres undefined), the inhibition was 83% (active) and 46% (active).

On to `O=S(=O)(CCc1ccccc1)N1CCN(c2ccc(-c3ccccc3)nn2)CC1`, for which the inhibition was -3% (inactive).

For the compound `CC1(C)CC(=O)c2sc(NC(=O)C3CCCCN3S(C)(=O)=O)nc2C1` (centres undefined), the inhibition is -7% (inactive).

In the case of `Cc1cc(-c2nnc(NC(=O)C(c3ccccc3)c3ccccc3)o2)nn1C`, the inhibition was 85% (active).

For the compound `CS(=O)(=O)N1CCC(CNC(=O)c2ccc(OC(F)(F)F)cc2)CC1`, the inhibition is -25% (inactive).

As to `CC(C)C1Nc2ccccc2C(=O)N1CC(=O)Nc1nc(-c2ccccn2)cs1` (centres undefined), the inhibition is 94.5% (active).

Consider `O=C(CC1(n2cccc2)CCOCC1)Nc1nc(-c2ccccn2)cs1`, for which the inhibition is 109% (active).

For `CS(=O)(=O)N1CCC[C@H]1C(=O)Nc1nc(-c2ccccn2)cs1`, the inhibition is 75% (active).

With `Cn1ccnc1S(=O)(=O)C1CCN(C(=O)c2ccc3nsnc3c2)CC1`, the inhibition was -12% (inactive).

On to `NC(=O)c1ccccc1OCC#CCNS(=O)(=O)Cc1ccc(Cl)cc1`, for which the inhibition was -1% (inactive).

Take `CCCN1CCCc2cc(CCNC(=O)Cc3ccc(OC)cc3)ccc21`: the inhibition was 57.9% (inactive).

For `COc1cccc2c1C(=O)c1c(O)c3c(c(O)c1C2=O)CC(O)(C(C)=NNC(=O)c1ccc(Cl)c(Cl)c1)CC3OC1CC(N)C(O)C(C)O1` (centres undefined), the inhibition is 57.5% (active).

Regarding `CN1CCC(=O)N([C@H](CO)Cc2ccccc2)CC1`, the inhibition was -2.41% (inactive).

For `O=C(NCc1cccs1)NCc1cccnc1-c1ccsc1`, the inhibition is -6% (inactive).

Consider `O=S(=O)(NCC1(CO)CC1)c1cccc(Cl)c1`, for which the inhibition is -9% (inactive).

Consider `N#CCCSc1ccccc1NC(=O)c1ccc([N+](=O)[O-])o1`, for which the inhibition was -9% (inactive).

As to `O=C(c1ccccc1F)N1CCN(c2ccc(-c3cccnc3)nn2)CC1`, the inhibition was -8% (inactive) and -16% (inactive).

As for `O=C(c1ccc(Cl)s1)N(Cc1nnc(-c2ccccc2Cl)o1)C1CC1`, the inhibition was -3.73% (inactive).

Regarding `C[C@H](O)CN1CCN(C(=O)c2nc3ccccc3s2)CC1`, the inhibition is -1% (inactive).

On to `Cc1cc(C(=O)OCC(=O)NCc2ccco2)c(C)n1-c1ccccc1`, for which the inhibition was -5.93% (inactive).

As for `CS(=O)(=O)Nc1c(Cl)c(Cl)c(Cl)c(Cl)c1Cl`, the inhibition is 3% (inactive).

Consider `O=[N+]([O-])c1ccccc1NN=Cc1cccc(O)c1O`, for which the inhibition was 0.72% (inactive).

In the case of `O[C@H](c1ccncc1)c1c(-c2ccccc2)[nH]c2ccccc12`, the inhibition is 2% (inactive).

With `CSc1ccccc1NC(=O)C(=O)NC[C@]1(O)CCc2ccccc2C1`, the inhibition was -6% (inactive).

With `O=c1[nH]c(=S)[nH]c2sc3c(c12)CCC3`, the inhibition was 18% (inactive).

As for `Cc1onc(-c2ccccc2Cl)c1C(=O)NCCCS(=O)(=O)N1CCN(c2ccccn2)CC1`, the inhibition was -12% (inactive).

For the compound `Oc1c(CN2CCCC2)cc(Cl)c2cccnc12`, the inhibition was 103% (inactive).

For the compound `COc1cc2nc(N(CCN(C)C)C(=O)c3ccc(S(=O)(=O)N(C)Cc4ccccc4)cc3)sc2cc1OC`, the inhibition is 24% (inactive).

As for `CN(C)CCCN(C(=O)c1ccccc1)c1nc2c(F)cc(F)cc2s1`, the inhibition was 5% (inactive).

For the compound `OCc1cccc2cccnc12`, the inhibition is 41.4% (inactive).

For the compound `O=C(Cn1nc(-c2ccc(F)cc2)c2sc(N3CCCC3)nc2c1=O)NCc1ccccc1Cl`, the inhibition is -4% (inactive).

On to `Cc1ccc(SCCC(=O)Nc2cccc(Cl)c2Cl)cc1`, for which the inhibition was -17% (inactive) and -19% (inactive).

Consider `COc1ccc(C)cc1NC(=O)Cc1csc(NS(=O)(=O)c2ccccc2)n1`, for which the inhibition was 6% (inactive).

In the case of `O=C(c1cc(Cl)cc(Cl)c1)N1CCC(=O)N(C(COCc2ccccc2)Cc2ccccc2)CC1` (centres undefined), the inhibition was 44.6% (active).

On to `CCC(=O)Nc1ccc(-c2nc3ccccc3o2)cc1`, for which the inhibition is -11% (inactive).

Consider `O=C(NNC(=S)Nc1ccccc1)c1cccc(S(=O)(=O)N2CCOCC2)c1`, for which the inhibition is -5.79% (inactive).

Take `Cc1cc(NC(=O)C(C)(C)CCl)n(-c2ncnc3c2cnn3-c2cccc(C)c2C)n1`: the inhibition is 11% (inactive).

In the case of `CCOc1ccc(N(CC)S(=O)(=O)c2cccc3nsnc23)cc1`, the inhibition is 4.13% (inactive).

On to `COc1ccc(-c2nnc(NC(=O)c3ccc(SC)cc3)o2)cc1`, for which the inhibition was -3% (inactive).

Consider `Cc1ccc(C(=O)Oc2ccc(C(=S)N3CCOCC3)cc2)cc1`, for which the inhibition is -12.7% (inactive).

As for `CCCn1c(=N)n(CC(=O)c2ccc(Cl)c(Cl)c2)c2ccccc21`, the inhibition was -3.72% (inactive).

Consider `CC1CCN(c2oc(-c3ccccc3F)nc2C#N)CC1`, for which the inhibition was 42.8% (active).

Regarding `Cc1cccc(-n2cnc(C(=O)NNC(=S)Nc3ccccc3)c2)n1`, the inhibition is 66.5% (active).

In the case of `CCC1SC(=S)N(C)C1=O` (centres undefined), the inhibition was -17% (inactive).

Regarding `c1ccc(-c2nc3ccc4ncccc4c3nc2-c2ccccc2)cc1`, the inhibition was -12% (inactive).

As for `O=S(=O)(Cc1ccccc1)N1CCN(c2cc(-n3cccc3)ncn2)CC1`, the inhibition is 6% (inactive).

Take `CC(=O)NC(Cc1ccccc1)C(=O)NC1CCN(c2ncccc2[N+](=O)[O-])CC1` (centres undefined): the inhibition is -3.58% (inactive).

As for `Cc1ccc(S(=O)(=O)Nc2c(S(=O)(=O)c3ccccc3)c3nc4ccccc4nc3n2Cc2ccccc2)cc1`, the inhibition was 34.2% (inactive).

For `COCCNC(=O)NC[C@H]1CCCN1c1ccccc1`, the inhibition was 6% (inactive).

On to `Cc1ccc2nc(N(CCN(C)C)C(=O)c3ccc(S(=O)(=O)N4CCCCCC4)cc3)sc2c1`, for which the inhibition was 35% (active).

On to `COc1cc(N2CCN(C(=O)Nc3ccc(F)c(Cl)c3)CC2)nc(C)n1`, for which the inhibition is -8% (inactive).

As to `CCCCOC(=O)NCN1C(=O)C2C3C=CC(C3)C2C1=O` (centres undefined), the inhibition was 9.26% (inactive).

Take `Cc1cc(C)c2nc(N(CCCn3ccnc3)C(=O)c3ccco3)sc2c1`: the inhibition is 95.7% (active).

With `c1ccc(Cc2nnc(-c3ccc4c(c3)OCCO4)o2)cc1`, the inhibition was -10% (inactive).

With `COC(=O)c1sccc1S(=O)(=O)N1C2CCCC1COC2`, the inhibition is -5% (inactive).

As for `CS(=O)(=O)N1CCC(CNC(=O)c2cc3ccccc3o2)CC1`, the inhibition is -23% (inactive).

Regarding `COc1ccc(OC)c(NC(=O)CSc2nccn2-c2cccc(C(F)(F)F)c2)c1`, the inhibition was 10% (inactive).

Consider `O=C(c1ccc(S(=O)(=O)NCc2cccnc2)o1)N1CCC(Cc2ccccc2)CC1`, for which the inhibition is 5% (inactive).

For `CCOC(=O)c1ccc(NNC(C)=O)c([N+](=O)[O-])c1`, the inhibition is 3.85% (inactive).

In the case of `COc1ccc2nc(N=C(N)NC(=O)N3c4ccccc4Sc4ccccc43)nc(C)c2c1`, the inhibition was -5.89% (inactive).

For the compound `O=C(Nc1nc(-c2ccccn2)cs1)c1ccc(-c2ccccc2)cc1`, the inhibition was -19% (inactive).

With `CCOC(=O)CNC(=O)NC1CC(=O)N(c2ccccc2)C1` (centres undefined), the inhibition is 32% (inactive).

On to `O=C(NCC(c1ccco1)N1CCc2ccccc21)C(=O)Nc1ccccc1[N+](=O)[O-]` (centres undefined), for which the inhibition was 42% (active).

Take `Cc1cc([N+](=O)[O-])c(N2CCC[C@@H]2C(=O)O)c([N+](=O)[O-])c1`: the inhibition is -16.2% (inactive).

Regarding `Cc1cc(C)n(-c2nc(N)cc(=O)[nH]2)n1`, the inhibition was 73% (active).

Take `CCCCCCCCn1c(NS(=O)(=O)c2ccc(Cl)cc2)c(S(=O)(=O)c2ccccc2)c2nc3ccccc3nc21`: the inhibition was 49.6% (inactive).

For `COc1cn2c(cc1=O)C(=O)N(CCNC(=O)C1(c3ccc(Cl)cc3)CCCC1)CC2`, the inhibition is -13% (inactive) and -15% (inactive).

On to `CS(=O)(=O)c1ccc(-c2ccc(NS(=O)(=O)c3ccc4c(c3)CCCC4)cc2)nn1`, for which the inhibition was -11% (inactive).

Turning to `O=C([C@@H]1CC=CCC1)N1CCN(c2ccc(-n3cncn3)nn2)CC1`, the inhibition is -9% (inactive).

As to `Cn1cc(C(=O)NCC2(c3ccsc3)CCCC2)nn1`, the inhibition is -24% (inactive).

As for `O=C(Cc1csc(NC(=O)c2ccccc2)n1)NCc1ccccn1`, the inhibition is 0% (inactive).

As for `CC(=O)Nc1ccc(N2C(=O)c3cccc4cccc(c34)C2=O)cc1`, the inhibition is 5% (inactive).

As for `Cc1ccccc1OCCC(=O)Nc1c(C)n(C)n(-c2ccccc2)c1=O`, the inhibition was -12.4% (inactive).

In the case of `COc1ccc(/C=N\N=C2\NC(=O)C(CC(=O)NC(N)=O)S2)c(C(=O)O)c1OC` (centres undefined), the inhibition was -10% (inactive).

For `COc1ccc(NC(=O)Nc2ccc(N3CCOCC3)cc2)cc1`, the inhibition is -16% (inactive).

As to `CC1CCCC(C)N1N=Cc1ccc([N+](=O)[O-])cc1` (centres undefined), the inhibition was 46.8% (active).

On to `CC1Oc2ccccc2OC1C(=O)N1CCN(c2nc3c(S(C)(=O)=O)cccc3s2)CC1` (centres undefined), for which the inhibition was -4% (inactive).

For `Cc1ccc(NS(=O)(=O)c2ccc(F)cc2)nc1`, the inhibition was -0.76% (inactive).

For the compound `O=C(C1CCCC1)N1CCc2ccc(NS(=O)(=O)CCc3ccccc3)cc21`, the inhibition is 5% (inactive).

As to `COCCn1c(SCc2nc(-c3ccc(F)cc3)no2)nc2ccsc2c1=O`, the inhibition was -36% (inactive).

With `CCCCN(C1CCS(=O)(=O)C1)S(C)(=O)=O` (centres undefined), the inhibition was 10% (inactive).

On to `CCCCOCCCn1c(NS(=O)(=O)c2ccccc2)c(S(=O)(=O)c2ccc(C)cc2)c2nc3ccccc3nc21`, for which the inhibition is 67.3% (active).

With `O=[N+]([O-])c1ccc(N2CCCCC2)c2cccnc12`, the inhibition is 46.9% (inactive).

`CCCN1CCCc2cc(CCNS(=O)(=O)Cc3cccc(C)c3)ccc21`: the inhibition was 73% (active).

Take `Cc1ccc(NC(=O)C(=O)NCC(c2ccc(F)cc2)N2CCN(C)CC2)cc1Cl` (centres undefined): the inhibition is -4% (inactive).

For `CCOC(=O)c1sc(=NC(=O)CCCSc2ccc(OC)cc2)n(C)c1C`, the inhibition is 2% (inactive).
